Screening results from PubChem.
A selection: hits, their analogues and other compounds. The true share with any hit is near 28%.
CYP2C9 inhib = human CYP2C9 inhibition; P11712; CYP2C9 Supersomes, luciferin-H conversion, luminescence; 96,000 compounds, 20% hits; AID 777; inhibition, % at 5 µM;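 active = blocking of liver enzyme CYP2C9 beyond about 50% at 5 µM, limit read from the data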
CYP2C19 inhib = human CYP2C19 inhibition | P33261 | CYP2C19 Supersomes, luciferin-H EGE luminescence, 30 min | inhibition, % at 5 µM | 96,000 compounds, 21% hits;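 active = CYP2C19 inhibition above a set limit at 5 µM in the primary screen, cut at about 50% in these data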;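 note: plate controls were negative control wells for no effect and 2.5 mM tranylcypromine positive control for full effect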
Target sequence (P33261 whole entry, looked up): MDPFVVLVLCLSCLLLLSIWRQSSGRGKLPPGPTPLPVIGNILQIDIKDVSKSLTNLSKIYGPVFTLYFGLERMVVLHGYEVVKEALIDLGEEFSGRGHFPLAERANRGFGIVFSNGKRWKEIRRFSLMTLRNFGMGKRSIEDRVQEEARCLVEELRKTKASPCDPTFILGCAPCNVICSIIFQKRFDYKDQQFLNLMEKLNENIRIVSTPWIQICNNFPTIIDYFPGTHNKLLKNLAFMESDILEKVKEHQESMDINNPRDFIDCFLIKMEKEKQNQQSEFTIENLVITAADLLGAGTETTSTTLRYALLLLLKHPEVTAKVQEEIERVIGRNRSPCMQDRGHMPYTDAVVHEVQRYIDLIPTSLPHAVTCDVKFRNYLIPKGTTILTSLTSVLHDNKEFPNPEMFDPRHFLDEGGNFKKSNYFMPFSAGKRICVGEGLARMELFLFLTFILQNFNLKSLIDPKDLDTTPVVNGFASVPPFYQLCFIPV
CYP2C9 activ = activators of human CYP2C9. activation factor at 5 µM. AID 1024. recombinant CYP2C9, luciferin-H conversion, luminescence; active compounds read high; factor 1 = untreated enzyme, 0 = blocked. 96,000 compounds, 1.4% hits;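 active = activation factor of 2 or more for CYP2C9 at a 5 µM dose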;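 note: 0 = sulfaphenazole-blocked wells and 1 = vehicle-only wells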
hDAT+cocaine = changed human dopamine transporter uptake under cocaine IC80. Q01959. LLC-PK1 hDAT cells, [14C]-dopamine uptake with cocaine IC80; actives deviate in either direction. B-score at 10 µM. 110,000 compounds, 1.3% hits;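 active = Z score or B-score, a plate-position-corrected score, falls beyond the plate's 99.7% confidence bounds, in either direction; inactive = both scores lie inside the 99.7% bounds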;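 note: scored against the spread of the other compound wells on the same plate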
D1 mod = allosterically modulates the human D1 dopamine receptor; 58,000 compounds, 5.9% hits; B-score at 10 µM; AID 641; P21728; HEK293 D1, CRE-luciferase, dopamine EC30 potentiation; actives deviate in either direction;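 active = luminescence count or its row- and column-corrected plate score outside the 99.7% band of the plate's sample wells, on either side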
CYP2C19 activ = cytochrome P450 2C19 (human) activation. P33261. 96,000 tested, under 10 active. activation factor at 5 µM. recombinant CYP2C19, luciferin-H EGE luminescence; active compounds read high; 0 = fully inhibited enzyme, 1 = untreated enzyme;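 active = activation factor of at least 2 at 5 µM in the primary screen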;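 note: 0 = wells with 2.5 mM tranylcypromine and 1 = vehicle-only wells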
The depositor's hits bear a star; . = not tested or not shown.

SMILES	CYP2C9 inhib	CYP2C19 inhib	CYP2C9 activ	hDAT+cocaine	D1 mod	CYP2C19 activ
O=c1cc(NCc2ccccc2)nc2n1CCCS2	.	.	.	.	-0.85	.
COc1cccc(=O)c2c(C)n(-c3cc(C)cc(C)c3)c(C)c12	82.4*	82.3*	0.2	0.158	.	0.2
CC(NC(=O)c1cccnc1)c1ccc2c(c1)OCO2 (stereo not given)	12.8	41.0	0.9	0.00156	0.000551	0.6
CC1(C)CC(=O)C(C=NCC2CCN(C(=O)Nc3ccc(Cl)c(Cl)c3)CC2)=C(O)C1	-1.9	-7.4	1	-0.54	.	1.1
CCOc1ccccc1N1CCN(S(=O)(=O)c2ccc(Cl)s2)CC1	45.7	45.2	0.5	-1.1	0.644	0.5
COCCn1c(SCC(=O)Nc2sccc2C(N)=O)nc2cc(Cl)ccc2c1=O	60.5*	45.3	0.4	0.0251	.	0.5
C=CCNc1oc(/C=C/c2ccccc2)nc1C#N	73.6*	68.1*	0.3	-0.536	.	0.3
COc1cccc2cc(C(=O)NCc3ccccn3)c(=O)oc12	.	.	.	0.78	.	.
Cc1ccc(NC(=O)CN2C(=O)S/C(=C\c3cccn3C)C2=O)cc1	75.7*	13.9	0.2	-0.325	.	0.9
N/C(Cc1ccc(Cl)cc1)=N\OC(=O)c1ccc2ccccc2c1	17.2	-14.8	0.8	-0.815	.	1.1
Cc1onc(-c2ccccc2)c1C(=O)OCC(=O)Nc1ccc2c(c1)OCO2	52.3*	54.5*	0.5	-0.706	-1.16	0.5
Cn1c(SCCOc2cccc(Cl)c2)nnc1-c1ccncc1	20.6	91.9*	0.8	-0.0815	0.125	0.1
COc1cc(C2Nc3cc(Cl)c(S(N)(=O)=O)cc3S(=O)(=O)N2)ccc1OCc1ccccc1 (stereo not given)	69.7*	66.0*	0.3	0.321	.	0.3
Cc1ccc2cc(CN(CC3CCCO3)C(=O)c3ccco3)c(=O)[nH]c2c1C (stereo not given)	.	.	.	.	-0.686	.
COc1ccc(NC(=O)CCN2CCCCC2)cc1	-28.7	-3.5	1.3	-0.472	-1.67	1
COc1cccc(CNC(=O)CCCNS(=O)(=O)c2cccs2)c1	30.4	31.9	0.7	-0.0533	-0.687	0.7
COC(=O)[C@@]1(Cc2ccc(F)cc2)[C@H]2c3cc(C(=O)N(C)C)n(Cc4c(CO)[nH]cc(C)c4=O)c3C[C@H]2CN1C(=O)c1ccccc1	.	.	.	0.595	.	.
O=C(CCS(=O)(=O)c1ccccc1)Nc1nc2c(s1)COc1ccccc1-2	38.0	65.3*	0.6	-0.00421	.	0.3
O=C1c2ccccc2N2C(=O)c3ccccc3[C@H]2N1c1ccccc1	23.0	2.2	0.8	-2.66*	.	1
Cn1c(NC(=O)COc2ccccc2)cc(=O)n(C)c1=O	5.7	12.4	0.9	-0.161	.	0.9
Cc1ccc(C(N)=S)c(C)c1	.	.	.	0.843	-1.19	.
CCOc1ccc(C(Nc2ccc(C)cc2)P2(=O)OCCC(C)O2)cc1 (stereo not given)	57.7*	54.2*	0.4	1.14	.	0.5
Cc1cc(N2CCN(C3CCCC3)CC2)n2nc(C)c(-c3ccccc3)c2n1	.	.	.	.	0.112	.
O=c1[nH]nc(Cc2ccc3ccccc3n2)c2ccccc12	13.8	7.8	0.9	-0.175	.	0.9
Cc1[nH]c(=O)[nH]c(=O)c1S(=O)(=O)N1c2ccc(F)cc2CCC1C (stereo not given)	16.1	43.9	0.8	0.772	-0.295	0.6
SMILES	CYP2C9 inhib	CYP2C19 inhib	CYP2C9 activ	hDAT+cocaine	D1 mod	CYP2C19 activ
Cc1ccc(C(C)C)c(OCC(=O)Nc2ccccc2N2CCN(C)CC2)c1	86.8*	68.9*	0.1	1.27	.	0.3
CCOCCn1c(CN2CCOCC2)nc2c1c(=O)[nH]c(=O)n2C	.	.	.	-0.88	-0.374	.
O=C(CN1CCN(Cc2ccccc2Cl)C1=O)NC1CCCCCC1	-79.7	60.5*	1.8	1.69	0.143	0.4
CC(=O)Nc1ccc(NC(=O)CN(c2cccc(C)c2)S(C)(=O)=O)cc1	19.2	52.2*	0.8	-0.201	.	0.5
O=C(N/N=C\c1cn(-c2ccccc2)nc1-c1ccccc1)c1ccc(Br)o1	57.0*	27.8	0.4	.	.	0.7
Cn1c(SCc2ccc(F)cc2)nnc1-c1cccs1	9.6	37.9	0.9	1.47	-0.541	0.6
O=C(O)c1cccc(C(=O)Nc2cccc(NC(=O)C3CCCO3)c2)c1 (stereo not given)	29.4	61.7*	0.7	-1.14	-3.96	0.4
O=C(c1ccco1)N1CCN(C(=O)c2cccc3c2C(=O)N(C2CCCCC2)C3)CC1	.	.	.	.	-3.39*	.
COc1ccc(CCn2c(-c3ccco3)nc3ccccc3c2=O)cc1OC	47.9	95.4*	0.5	-0.118	.	0
O=C1C(c2ccncc2)N(CCC2=CCCCC2)C(=O)CN1C1CCCCC1 (stereo not given)	54.5*	52.6*	0.5	0.766	-0.397	0.5
O=C(O)C1CC(=O)N(c2ccc(OCc3ccccc3)cc2)C1 (stereo not given)	-26.4	-18.2	1.3	-0.436	.	1.2
COc1ccc(CCn2c(C)c(C(C)=O)c3cc(OC(=O)c4ccco4)ccc32)cc1OC	87.2*	83.4*	0.1	-0.565	.	0.2
CCCc1nnc2n1N=C(c1ccc(-c3cc(Cl)ccc3Cl)o1)CS2	.	.	.	-0.782	-0.476	.
COc1ccc(-c2cc(=O)oc3c(C)c(OCc4nn[nH]n4)ccc23)cc1	97.1*	78.7*	0	0.00376	.	0.2
COc1ccc(NC(C)=O)cc1NC(C)C(=O)Nc1cccc2ccccc12 (stereo not given)	82.0*	66.7*	0.2	-0.615	.	0.3
Cc1ccc(NC(=O)CN2C(=O)S/C(=C\c3ccc(-c4cccc(C(=O)O)c4C)o3)C2=O)cc1	10.3	-1.9	0.9	0.811	.	1
O=C(CSc1nnc(COc2cccc3cccnc23)o1)N1CCN(C(=O)c2ccco2)CC1	.	.	.	0.376	.	.
CCOC(=O)c1c(NC(=O)CSc2nnc(-c3ccc(C)cc3)o2)sc(C(C)=O)c1C	48.0	20.8	0.5	0.0191	.	0.8
Cc1cccc(C)c1OCC(=O)N1CC2(C)CC1CC(C)(C)C2 (stereo not given)	-22.4	61.0*	1.2	1.7	.	0.4
COC(=O)c1ccccc1NC(=O)c1cc(-c2cccs2)on1	-102.7	-1.8	2*	0.0271	-0.012	1
Cc1ccc(CNC(=O)C(=O)NCC2OCCN2S(=O)(=O)c2cccs2)cc1 (stereo not given)	.	.	.	-0.574	.	.
O=C1c2ccccc2C(Nc2ccc(F)c(Cl)c2)N1Cc1ccco1 (stereo not given)	40.0	65.8*	0.6	-1.17	3.4	0.3
CN1CC(c2ccccc2)C2(SC(=S)N(Cc3ccco3)C2=O)C12C(=O)Nc1ccccc12 (stereo not given)	95.3*	95.6*	0	0.0675	.	0
Cc1nn(CC(=O)Nc2nnc(CC(=O)N3CCCC3)s2)c(=O)c2ccccc12	-17.5	-18.3	1.2	0.134	-0.878	1.2
